Compound activity: PubChem BioAssay, National Center for Advancing Translational Sciences (NCATS)
A selection: hits, their analogues and other compounds. The true share with any hit is near 21%.
Pf growth 96h – inhibits malaria parasite growth, 96 h. P. falciparum luciferase reporter growth, 96 h. Potency, µM (titrated, usually from 28.7 µM), actives largely listed as inhibitors. hit rate 6.9% among 320,000. AID 504834
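Two parasite generations (96 h, 37 C, 5% CO2) of compound exposure in infected erythrocytes (0.05% parasitemia, 2% hematocrit). Luciferase-reporter P. falciparum; decreased luminescence indicates inhibited growth, aimed at apicoplast-acting delayed death.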
Cycloheximide cs – counter-screen for Shiga toxin inhibitors: cycloheximide protein synthesis inhibition. AID 2314. cell reporter, cycloheximide protein synthesis inhibition counterscreen. max response, %. hit rate 12% among 300,000; in the data active = max response mostly above about 13%, no sharp cut-off; inactive = mostly below about 14%; also: read at 38.3 µM for the half of the compounds with a filed dose
HCMV antiviral – blocks human cytomegalovirus replication; HFF cells, HCMV-luciferase reporter, 72 h; stronger effect = lower value; activity change, negative = inhibition, % at 57.5 µM; hit rate 4.5% among 410,000; AID 1259415; in the data active = activity change below about -60%; inconclusive = no clear call, values can overlap the other calls; inactive = above about -39%
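Luciferase read-out from HCMV-luciferase-infected HFFs (MOI 1 PFU/cell) 72 h post infection at 37C; compounds added after 16 h cell attachment; activity normalized between buffer-only basal and Salinomycin (10uM) inhibitor controls.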
Shiga toxin inh – blocks Shiga toxin action in Vero cells; Vero cells, Shiga toxin protein synthesis inhibition reporter; inhibition, % at 38.7 µM; hit rate 9.2% among 290,000; in the data active = inhibition mostly above about 28%, no sharp cut-off; inactive = mostly below about 43%
HCV inh – HCV inhibition; Huh7.5.1 HCVcc-Cre infection, luciferase reporter, 44 h; Potency, µM (highest dose often 41.8 µM), actives largely listed as inhibitors; hit rate 3.4% among 340,000
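Seed cells (1,000/well) for 4 h; treat with compound and infect with HCVcc-Cre, moi about 0.5. Incubate 44 h, then detect luciferase activity.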
Pf growth 48h – inhibits P. falciparum growth in the first generation, 48 h | P. falciparum luciferase growth in erythrocytes, 48 h | hit rate 5.9% among 310,000 | AID 504832 | Potency, µM (titrated, usually from 28.7 µM), most hits filed as inhibitors
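Compounds are pin-transferred into medium, infected erythrocytes (2% hematocrit, 0.1% parasitemia final) are added, and plates sit one parasite generation at 37 C in 5% CO2. Detection reagent is then added and luminescence measured.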
Of the large screens only hits and unclear results are named; the others gave an inactive call; ! = not active in a repeat. Unless noted, calls follow the shape of the dose curve; as a rule, active = well fitted inhibition curve with a large enough effect; inconclusive = small, poorly fitted or top-dose-only effect, or another doubt; inactive = no such curve, though single readings can be large or run the other way.

CCN(CC(=O)Nc1ccc(NC(C)=O)cc1)C(=O)c1cccc(-n2cccc2)c1	none (no result: Cycloheximide cs, HCMV antiviral, Shiga toxin inh)
CC(C)CCNC(=O)c1ccc2c(c1)NC(=O)C(CS(=O)(=O)Cc1ccc(F)cc1)N2 (stereo not drawn)	none (no result: Pf growth 96h, Cycloheximide cs, Shiga toxin inh, HCV inh, Pf growth 48h)
COc1ccc(SC[C@H](CC(C)C)N2CCN(CCc3ccccc3)CCC2=O)cc1	Pf growth 96h inconclusive, Cycloheximide cs 12.7, Shiga toxin inh 43.9, Pf growth 48h inconclusive
CN(C)c1ccc(NC(=O)CSc2nnc(C3CCCCC3)n2N)cc1	Cycloheximide cs 24, Shiga toxin inh 31
COc1ccccc1C1C2CCCCC2(O)CCN1CC(=O)Nc1ccccc1 (stereo not drawn)	Pf growth 96h inconclusive, Pf growth 48h inconclusive
O=C(Nc1nc2ccccc2n1Cc1ccccc1)c1ccco1	Cycloheximide cs 26, Pf growth 48h 13µM (no result: Pf growth 96h)
CCOC(=O)c1c(C)n(-c2ccccc2)c2ccc(OCCN(C)C)cc12	HCV inh 16µM, Pf growth 48h inconclusive
CCOc1ccc(C(=O)NCCc2ccccc2)cc1	Cycloheximide cs 24 (no result: Pf growth 48h)
O=C(Nc1ccccc1C(F)(F)F)c1ccc(F)c(S(=O)(=O)N2CCc3ccccc3C2)c1	none (no result: Pf growth 96h, Cycloheximide cs, Shiga toxin inh, HCV inh, Pf growth 48h)
COc1ccc(NC(=O)COC(=O)c2ccc(S(=O)(=O)N3CCCCCC3)cc2)c(OC)c1	none (no result: Cycloheximide cs, Shiga toxin inh)
O=C(O)COc1ccc(Cl)cc1Cl	none (no result: Pf growth 96h, Cycloheximide cs, Shiga toxin inh, Pf growth 48h)
c1ccc(-c2ccc(-c3[nH]ncc3CN3CCC(N4CCSCC4)CC3)cc2)cc1	Cycloheximide cs 7.3, Shiga toxin inh 48
Cc1ccc(NC(=O)N2CCC(NC(=O)C(C)(C)C)CC2)cc1	Cycloheximide cs 17
O=C(CCCN1CCOCC1)c1ccc2c(c1)OCCO2	Cycloheximide cs 32
CCc1ccc(S(=O)(=O)c2nnn3c2nc(N(CC)Cc2ccccc2)c2cc(Cl)ccc23)cc1	none (no result: Pf growth 96h, Cycloheximide cs, Shiga toxin inh, HCV inh, Pf growth 48h)
Cc1ccc(NC(=O)CCC(=O)c2cccs2)c(Br)c1	Cycloheximide cs 35.9, Shiga toxin inh 115.1
COCCCNc1nc2c(-c3ccc(Cl)cc3)nnn2c2ccccc12	Pf growth 96h 11.7µM
CC[C@]12c3[nH]c4cc(CCC(=O)N(C)C)ccc4c3CCN1C(=O)[C@@H](CC(=O)NC(C)(C)C)C[C@@H]2C(=O)N1CCN(C(=O)C2CC2)CC1	none (no result: Pf growth 96h, Cycloheximide cs, Shiga toxin inh, Pf growth 48h)
COc1ccc(C)cc1-n1nnnc1SCC(=O)NC1CC1	none (no result: Cycloheximide cs, Shiga toxin inh)
CCCCc1n(CC(=O)c2ccc(Cl)cc2)c2ccccc2[n+]1C	Pf growth 96h inconclusive, HCMV antiviral inconclusive, Pf growth 48h 1.2µM
CCCCNC(=O)C(c1ccc(OCC(=O)OC)c(C(=O)OC)c1)N(CCOC)C(=O)CCCCCN1C(=O)NC(c2ccc(-c3ccccc3)cc2)C(C(=O)OCc2ccccc2)=C1C (stereo not drawn)	Pf growth 96h 1.65µM, HCMV antiviral -94.9, Pf growth 48h 1.17µM (no result: HCV inh)
CC(=O)C(=Nc1ccc(Cl)cc1Cl)NNc1cccc(Cl)c1	HCV inh 10µM (no result: Pf growth 96h, Pf growth 48h)
CN1CCN(C(c2ccccc2)c2ccc(Cl)cc2)CC1 (stereo not drawn)	Pf growth 96h inconclusive, HCV inh inconclusive, Pf growth 48h inconclusive (no result: Cycloheximide cs, Shiga toxin inh)
CC(C)n1nnnc1SCC(=O)Nc1ccc2c(c1)OCO2	Pf growth 96h inconclusive, Cycloheximide cs 26, Shiga toxin inh 70
Cc1ccc(NC(=O)C2CC(=O)Nc3nncn32)cc1 (stereo not drawn)	none
Cc1ccc(Nc2ccc(C(=O)O)cc2[N+](=O)[O-])cc1	Pf growth 96h 9.3µM (no result: Pf growth 48h)
CC(C)(C)NC(=O)COC(=O)c1c2c(nc3ccccc13)CCC2	Pf growth 96h 5.2µM, HCV inh inconclusive, Pf growth 48h inconclusive
O=C(CCc1nnc(CCCCc2ccccc2)o1)N1CCCC(O)C1 (stereo not drawn)	Cycloheximide cs 12.9
O=c1nc(SCc2c(F)cccc2Cl)nc(-c2ccccc2)[nH]1	none
C=CCn1c(-c2ccc(Cl)cc2)c[nH]c1=S	none
COc1cc(C(=O)N2CCC(NC(=O)C(Cc3ccccc3)NC(C)=O)CC2)cc(OC)c1OC (stereo not drawn)	Pf growth 96h 12µM, Pf growth 48h inconclusive
CCCCc1nc2cc(C(=O)N3CCCCC3CC(=O)OCC)ccc2o1 (stereo not drawn)	Cycloheximide cs 31.4 (no result: HCV inh)
CCOC(=O)c1sc(NC(=O)CN2C(=O)NC3(CCCCCCC3)C2=O)c(C(=O)OCC)c1C	Pf growth 96h 9.28µM, Pf growth 48h 8.28µM
CCOC(=O)COc1ccc2c(c1)c(C(C)=O)c(C)n2-c1ccccc1	none
